This excerpt belongs to a sample that is enriched for hits.
Sm TGR inh = S. mansoni TGR enzyme inhibition; Q962Y6; purified TGR, DTNB reduction, TNB absorbance 405 nm; Potency, µM (top dose mostly 114 µM), for inactives: at the top dose activity change, negative = inhibition, hits mostly inhibitors; 360,000 tested, 3% active; AID 485364; note: potency is the fitted concentration of half-maximal effect; % is set by controls: 0 for no effect and ±100 for the full control effect; nearly all actives have a fitted effect of over 60% in size
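TGR 20 nM + NADPH 100 uM (dispensed conc.), cpd preinc 15 min RT; start with NADPH (500 uM addition) then DTNB (15 mM addition). Kinetic TNB absorbance, 405 nm filter. Four-parameter Hill fit across titration.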
CHX counter = counter-screen for Shiga toxin inhibitors: cycloheximide protein synthesis inhibition; 300,000 tested, 12% active; cell reporter, cycloheximide protein synthesis inhibition counterscreen; AID 2314; max response, %; in the data active = max response mostly above about 13%, no sharp cut-off; inactive = mostly below about 14%; note: read at 38.3 µM for the half of the compounds with a filed dose; 0% is about no effect
LmPK inh = LmPK (Leishmania mexicana) enzyme inhibition. Q27686. purified LmPK, Kinase-Glo ATP luminescence, 1 h. Potency, µM (top dose mostly 57.5 µM), for inactives: top-dose activity change, negative = inhibition, usual class: inhibitors. 290,000 tested, 0.37% active; note: potency is the fitted concentration of half-maximal effect; % is set by controls: 0 for no effect and ±100 for the full control effect
Target sequence (Q27686 whole entry, looked up): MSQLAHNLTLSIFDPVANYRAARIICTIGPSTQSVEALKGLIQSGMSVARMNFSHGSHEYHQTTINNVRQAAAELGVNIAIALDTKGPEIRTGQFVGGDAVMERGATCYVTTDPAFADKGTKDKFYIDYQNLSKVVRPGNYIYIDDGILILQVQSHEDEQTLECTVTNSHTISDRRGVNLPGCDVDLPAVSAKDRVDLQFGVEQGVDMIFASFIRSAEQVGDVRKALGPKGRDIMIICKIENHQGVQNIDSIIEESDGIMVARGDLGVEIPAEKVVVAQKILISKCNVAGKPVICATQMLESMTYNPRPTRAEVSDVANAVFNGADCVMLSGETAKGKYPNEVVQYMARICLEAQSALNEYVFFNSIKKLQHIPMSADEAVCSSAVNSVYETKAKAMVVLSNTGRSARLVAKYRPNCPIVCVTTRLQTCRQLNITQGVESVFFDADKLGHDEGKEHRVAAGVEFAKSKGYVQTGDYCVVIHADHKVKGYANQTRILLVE
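qHTS format; LmPK 0.1 nM; substrates PEP 0.5 mM and ADP 0.1 mM. One-hour room-temperature incubation, then coupled luciferase luminescence; 0.5 nM enzyme wells mark activation.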
Giardia FBPA inh = inhibitors of Giardia lamblia fructose-1,6-bisphosphate aldolase. A8B2U2. purified Giardia FBPA. Potency, µM (top dose mostly 59.6 µM), inactives show at the top dose activity, negative = inhibition, most hits filed as inhibitors. 290,000 tested, 0.71% active; note: potency is the fitted concentration of half-maximal effect; % is set by controls: 0 for no effect and ±100 for the full control effect; nearly all actives have a fitted effect of over 55% in size
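40 nM FBPA preincubated 10 min at RT with compound (up to 57.5 uM final), then substrate plus GAPDH/TPI/NAD/arsenate coupling and diaphorase/resazurin added. Fluorescence read after 20 min at RT, 525/598 nm.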
Shiga toxin inh = inhibitors of Shiga toxin in Vero cells; Vero cells, Shiga toxin protein synthesis inhibition reporter; inhibition, % at 38.7 µM; 290,000 tested, 9.2% active; AID 2315; in the data active = inhibition mostly above about 28%, no sharp cut-off; inactive = mostly below about 43%; note: 0% is about no effect
Tb PYK inh = inhibitors of Trypanosoma brucei pyruvate kinase; Potency, µM (highest dose often 76.8 µM), for the others: top-dose activity, negative = inhibition, usual class: inhibitors; 410,000 tested, 0.12% active; AID 624173; TbPYK enzyme, Kinase-Glo Plus ATP luminescence, 45 min; Q57TT1; note: potency is the fitted concentration of half-maximal effect; % is set by controls: 0 for no effect and ±100 for the full control effect; nearly all actives have a fitted effect of over 50% in size
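Activity of T. brucei pyruvate kinase was followed by Kinase-Glo Plus luminescence after the enzyme reacted 45 min at room temperature with 130 uM ADP (final) and substrate. Test compounds were added before ADP at multiple concentrations.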
Active calls of the source: *; ? = inconclusive; / = not tested or not shown; + = active, no number; [ ] = remark or other dose. Unless noted, calls come from the whole dose curve; as a rule, active = well fitted curve in the direction sought with a large enough effect; inconclusive = small, poorly fitted or top-dose-only effect, or another doubt; inactive = no such curve, though single readings can be large; an effect the other way counts as inactive or inconclusive.

SMILES	Sm TGR inh	CHX counter	LmPK inh	Giardia FBPA inh	Shiga toxin inh	Tb PYK inh
COc1ccc(OC)c(C2=Nn3c(nnc3-c3ccccc3C)SC2)c1	/	8	/	-16%	-10	/
O=C(/C=C/c1cccs1)NC1CC1	5%	19*	-9%	5%	19	-2%
CCC(=O)Nc1ccc(NC(=O)c2cccc(OC)c2)nc1	-7%	23*	?	0%	24*	-9%
COc1cc(C(=O)NCCOc2ccccc2)cc(OC)c1OC	-25%	1	1%	4%	9	4%
O=C1c2cccc3cccc(c23)C(=O)N1OS(=O)(=O)c1ccccc1	0%	-1	8%	0%	38	1%
Cn1cccc1/C=N/NC(=O)c1ccco1	-2%	43*	-25%	0%	93*	-5%
Clc1cnc(N/N=C/c2cccs2)c(Cl)c1	2%	36*	-4%	-7%	128*	6%
COc1cc(NC(=O)c2ccco2)ccc1NC(=O)c1ccccc1Cl	-19%	13*	4%	1%	41	34%
Cc1ccc(CNc2ncc(-c3ccccc3)n2C)o1	-9%	25*	-2%	?	20	20%
Nc1ccc(C(=O)Nc2ccc(OC(F)(F)C(F)F)c(NC(=O)c3ccc(N)cc3)c2)cc1	3%	18*	-2%	-5%	16	4%
COc1ccc(C(=O)c2cn(Cc3ccc(F)cc3)c3c(F)cc(F)cc3c2=O)cc1	5%	/	/	/	/	-1%
COc1ccc(C2CC(=O)N(Cc3ccc(F)cc3)c3ccccc3S2)cc1OC (stereo not drawn)	3%	/	/	/	/	2%
O=C(NCc1ccccc1)c1cc(C2CCCN(C(=O)C3CCCCC3)C2)on1 (stereo not drawn)	/	/	/	/	/	1%
O=C(c1ccccc1)c1cc(Cl)ccc1N1C(=O)C=CC1=O	0.79µM*	3	?	?	-2	4.5µM*
O=C(Cc1ccccc1[N+](=O)[O-])NNC(=O)Nc1ccc2c(c1)OCO2	-16%	0	-1%	0%	2	1%
CS(=O)(=O)Nc1nc2n(n1)C(c1ccccc1)C=C(c1ccc(Br)cc1)N2 (stereo not drawn)	22µM*	-1	-1%	-6%	-4	-13%
CCN(CC)S(=O)(=O)c1ccc2c(c1)N(CC(=O)Nc1ccc(C)cc1C)C(=O)C1CCCN21 (stereo not drawn)	-16%	/	/	/	/	-1%
CCOC(=O)c1c(NC(=O)CC(C)C)sc(C(C)=O)c1C	-16%	-1	-9%	8%	10	3%
CCOc1ccc(Nc2ncnc3c2nc2n3CCCCC2)cc1	2%	/	/	/	/	9%
O=C(c1ccccc1)c1c[nH]c2cc3c(cc2c1=O)OCO3	-15%	-1	3%	-2%	23	/
Cc1c(C)n(CCc2ccccc2)c2ncnc(NN)c12	3%	16*	-4%	1%	25	-7%
CCCCCC(=O)Nc1ccc(NC(=O)c2cc3ccccc3o2)c(OC)c1	-3%	/	/	/	/	-1%
COc1ccc(N(CC(=O)N/N=C(\C)c2ccc(OC)c(OC)c2)S(=O)(=O)c2ccccc2)cc1	10%	-2	8%	-9%	-5	8%
COc1ccc(C2=NN(C(C#N)c3ccc(OC)cc3)C(c3ccccc3)C2)cc1 (stereo not drawn)	-1%	33*	-6%	-27%	83*	-16%
Cc1noc(/C=C/c2ccco2)c1S(=O)(=O)N1CCC(C(=O)Nc2ccc(F)cc2F)CC1	-16%	/	/	/	/	-3%
SMILES	Sm TGR inh	CHX counter	LmPK inh	Giardia FBPA inh	Shiga toxin inh	Tb PYK inh
C=CCOC(=O)CCCC(=O)NC1CCCCC1	5%	8	-3%	0%	+	1%
c1ccc2c(c1)Nc1cc3ccccc3cc1O2	/	/	/	/	/	4%
COC(=O)[C@@]12CCCCN1[C@H](c1ccc(-c3ccc4c(c3)OCO4)cc1)[C@H]1C(=O)N(C)C(=O)[C@H]12	/	/	/	/	/	-4%
CCOC(=O)/C=C/C(=O)OCC(=O)NCc1ccccc1	25µM*	16*	-1%	-2%	9	-2%
COc1ccc(N=C2SC(CC(=O)Nc3ccccc3F)C(=O)N2Cc2ccco2)cc1 (stereo not drawn)	-20%	21*	4%	-9%	20	-4%
COc1ccccc1Nc1nc(N)nc(-c2cc3ccccc3o2)n1	-3%	33*	3%	-1%	+	-5%
COc1ccc(Oc2cc(Cl)nc(N)n2)cc1	/	12	1%	-3%	12	-5%
O=Cc1ccc(-c2cccc(C(=O)O)c2)o1	-34%	13	-2%	3%	25	-5%
CC(C)CCNC(=O)c1ccc(Cl)c(NC(=O)Cc2ccccc2)c1	0%	16	7%	8%	45*	/
COc1cc(/C=N/n2c(-c3ccccc3)n[nH]c2=S)ccc1O	4%	6	?	?	-2	6.3µM*
CCc1ccc(O)c(N=Cc2ccccc2O)c1	?	15*	-5%	-18%	71*	-8%
CCn1nnnc1NC(=O)c1cccc(OC)c1	5%	32*	-3%	0%	83*	1%
Cc1ccc2c(c1)C1CN(C)CCC1N2C(=O)c1ccc(Br)o1 (stereo not drawn)	?	7	3%	-6%	-2	0%
Cc1cccc(C)c1NC(=O)c1csc2c1CCCC2	9%	/	/	/	/	-9%
CCOC(=O)C1(Cc2cccc(F)c2)CCN(C(=O)c2cscn2)CC1	72%	8	3%	1%	-11	-3%
c1ccc(CCNc2nc(-c3ccncc3)cs2)cc1	-8%	29*	-8%	2%	52	1%
Cc1nc(N/N=C\c2ccc3c(c2)OCO3)sc1C	-2%	29*	9%	3%	/	-13%
O=C(CN1C(=O)CCC1=O)Nc1nc(-c2ccccn2)cs1	-10%	-5	-1%	?	-10	-1%
CCCC(=O)Nc1ccccc1NC(=O)c1ccc2c(c1)OCO2	1%	-2	2%	2%	-7	-2%
Cc1ccc(S(=O)(=O)CCC(=O)OC(C)C(=O)N2CCc3ccccc32)cc1 (stereo not drawn)	-15%	/	/	/	/	4%
Cc1cc(OC(C)C(=O)N(Cc2ccco2)Cc2ccco2)cc(C)c1Cl (stereo not drawn)	0%	/	/	/	/	1%
COC(=O)c1ccc(CSCc2ccc(C#N)cc2)cc1	8%	43*	0%	-2%	75*	/
CN(C)/C=C/C(=O)c1ccc(Cl)s1	-23%	16*	-4%	7%	35	0%
O=C(NCC1CCCO1)c1cc2cc(Cl)ccc2[nH]1 (stereo not drawn)	7%	33*	-2%	1%	43*	-1%
COC(=O)C1C(=O)C=C(Nc2ccc(F)cc2)CC1c1ccc(OC)cc1 (stereo not drawn)	-5%	25*	2%	6%	40	-1%
COC(CN(C(=O)CCl)C(C(=O)NC1CCCCC1)c1ccc(C)cc1)OC (stereo not drawn)	45µM*	-3	2%	-2%	-10	-2%
CN1Cc2c(C(=O)OC(C)(C)C)ncn2-c2ccsc2C1=O	/	/	/	3%	/	/
Cc1ccc(-c2noc(-c3nnn(CC(=O)Nc4cccc(C(F)(F)F)c4)c3N)n2)cc1	18%	/	/	/	/	1%
O=C1N/C(=C/c2cccs2)C(=O)N1Cc1ccccc1F	1%	-1	-4%	-2%	-37	-22%

Screening data from PubChem.
